# High-throughput results (PubChem BioAssay)
# FGF22 binding – binders of recombinant human FGF22 by thermal shift; SYPRO orange fluorescence; percent of sucrose octasulfate shift, DMSO zero; activity (Tm shift, normalised), % at 9.99 µM; hit rate 1.5% among 340,000; AID 651658;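 active = mean Tm shift, scaled 0 neutral to 100 positive control, at about 1.3% or above, every replicate too, limit read from the data; inconclusive = no clear call, values can overlap the other calls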
# Target sequence (Q9HCT0 whole entry, looked up): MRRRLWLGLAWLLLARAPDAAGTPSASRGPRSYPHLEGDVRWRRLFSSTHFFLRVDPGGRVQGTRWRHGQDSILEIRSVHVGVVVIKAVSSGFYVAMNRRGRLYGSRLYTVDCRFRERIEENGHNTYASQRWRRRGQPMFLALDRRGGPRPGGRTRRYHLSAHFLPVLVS
# MLL AF4-AF9 inh – blocks AF4 peptide binding to human AF9; P42568; AlphaScreen, biotin-AF4 peptide binding to FLAG-AF9; inhibition, % at 10 µM; hit rate 0.47% among 350,000; AID 651704;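 active = every replicate reaching a set inhibition limit, whatever the replicate mean, cut at about 25% in these data; inconclusive = mean inhibition reaches that limit but some replicates miss it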;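 also: 0% = plate neutral control median and 100% = total signal loss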
# esBAF inh – inhibitors of esBAF chromatin remodeling in mouse ES cells; AID 602393; hit rate 2% among 350,000; Bmi1-luciferase knock-in reporter, 24 h; 100% = twice the neutral-well signal; reporter increase, % at 12.5 µM; in the data active = activation above about 40%; inconclusive = no clear call, values can overlap the other calls;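 also: 0% = median of the plate's neutral control wells and 100% = double that signal; a rise in the Bmi1 reporter signal indicates esBAF inhibition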
# Wnt act – Wnt/beta-catenin pathway activation; Wnt/beta-catenin reporter cell assay, activator, plate reader; activation, % at 9.35 µM; hit rate 1.2% among 300,000; in the data active = activation above about 30%, passing the limit was not always enough; inconclusive = no clear call, values can overlap the other calls;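 also: 0% = neutral control wells and 100% = positive control wells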
# SMARCA2 activ – increases SMARCA2 function in MMTV reporter cells. MG213 cells, MMTV-luciferase reporter, dexamethasone, overnight. activation, % at 9.1 µM. hit rate 1% among 370,000; in the data active = activation above about 7.8%;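 also: 0% = vehicle wells and 100% = reference activator wells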
# MITF TRPM1 HTS – activators of MITF-driven TRPM1 promoter activity in SK-MEL-5 cells; AID 588334; hit rate 0.75% among 300,000; activation, % at 12.5 µM; SK-MEL-5 TRPM1-promoter luciferase, 24 h; % of positive control, neutral wells = 0;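 active = mean activation of at least 80% with every replicate also reaching 80%; inconclusive = mean reaches 80% but some replicate falls short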;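 also: 0% = neutral control wells and 100% = parthenolide positive control wells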
# An asterisk follows results filed as active; ? = inconclusive; · = not tested or not shown. Most compounds without a hit are left out; they make up all but 4.3% or so of the library.
SMILES,FGF22 binding,MLL AF4-AF9 inh,esBAF inh,Wnt act,SMARCA2 activ,MITF TRPM1 HTS
COCC(C)NC(=O)CCc1nnc(C2(c3ccc(Cl)cc3)CCC2)o1 (stereo unspecified),·,·,·,18.6,4.6,20.6
CN1c2ccccc2N(C)C1(C)c1ccccc1,0.1,49.4*,·,·,-5.9,-20.4
COc1ccc(NC(=O)N(C)C[C@H]2Oc3ccc(NC(=O)c4ccncc4)cc3CC(=O)N([C@H](C)CO)C[C@H]2C)cc1,-0.3,-2.5,2.5,·,·,·
COc1ccc(-c2cc(-c3ccc(Cl)cc3)n[nH]2)c(O)c1,-0.1,0.8,·,41.1*,1.2,121.9*
O=C(NC1CCCCC1)[C@H]1[C@H](CO)[C@H]2Cn3c(ccc(-c4ccccc4)c3=O)[C@@H]1N2,·,-2.0,·,·,·,·
C=CCN=c1scc(-c2ccco2)n1/N=C/c1ccc(O)c(O)c1O,-0.3,-1.0,·,41.7*,2.2,39.2
COc1ccc(S(=O)(=O)Nc2ccc3c(c2)C(=O)N(C)C[C@@H](OC)[C@H](C)CN[C@@H](C)CO3)cc1,·,0.8,-4.6,·,·,·
CO[C@@H]1CN(C)C(=O)c2ccc(NC(C)=O)cc2OC[C@@H](C)N(C(=O)Cc2ccccn2)C[C@@H]1C,-0.6,-0.5,-4.0,·,·,·
O=C(COC(=O)C1CCN(S(=O)(=O)c2cccs2)CC1)NCc1ccccc1,0.3,-1.0,1.5,8.5,1.8,-8.3
CCCC(=O)Nc1ccc2c(c1)C(=O)N(C)C[C@H](OC)[C@@H](C)CN(Cc1ccc(-c3ccccn3)cc1)[C@@H](C)CO2,0.2,0.1,111.8*,·,·,·
CCCCN1C(=O)/C(=C/C=C2\SCCN2C)SC1=S,0.0,16.2,·,11.4,3.3,91.6*
CC(=O)c1ccc(NC(=O)CSc2nccn2CCc2ccccc2)cc1,·,·,78.5*,25.0,0.2,51.8
COc1cc(Cl)ccc1OCc1cc(C(=O)NCC(C)(C)N2CCOCC2)no1,-0.1,-2.5,31.3,6.9,1.7,38.2
NS(=O)(=O)c1ccc(CNC(=S)Nc2ccc(F)c(Cl)c2)cc1,43.5*,0.5,·,-0.7,-1.0,0.6
COc1ccc(O)c(-c2cc(-c3ccc(F)cc3)n[nH]2)c1,-0.1,6.5,71.9*,?,4.1,41.6
Cc1nc(-c2cccc(NC(=O)C3CCCCC3)c2)cs1,0.1,4.2,2.0,1.4,0.9,1.6
CC(C)N(Cc1nc(-c2ccccc2)no1)C(=O)C(C)(C)C,·,·,18.1,-0.7,0.8,2.3
COc1cccc(NC(=O)Cn2c(=O)oc3cc(S(=O)(=O)N4CCCC4)ccc32)c1,0.3,-5.8,·,37.3*,-5.3,0.6
CC(=O)c1ccc(NC(=O)c2ccc3snnc3c2)cc1,-0.2,0.4,62.9*,14.4,6.3,84.8*
Cc1ccnc(NC(=O)C2CC(=O)N(Cc3ccccc3)C2)c1 (stereo unspecified),-0.2,-0.9,24.0,?,-0.2,90.4*
O=C(C[C@@H]1C[C@H]2c3cc(NC(=O)C4CCC4)ccc3O[C@H]2[C@H](CO)O1)NCc1ccncc1,0.2,-2.6,-1.6,·,·,·
Cc1cc(=O)cc(C)n1-c1ccc(Cl)cc1,0.0,-1.2,·,-0.6,1.6,-4.5
CC(=O)NCCc1ccc(C(=O)COC(=O)c2cc(C)oc2C)cc1,-0.1,-1.2,8.4,37.4*,1.7,17.2
Cc1cc(N2CCOCC2)ccc1/C=C1\SC(=O)N(C(C)C)C1=O,·,·,2.1,-3.6,1.4,59.1
O=C(Nc1ccccc1)N1C[C@H]2[C@@H](c3ccccc31)[C@@H](CO)N2C(=O)c1cccnc1,-1.1,-12.1,18.3,·,·,·
SMILES,FGF22 binding,MLL AF4-AF9 inh,esBAF inh,Wnt act,SMARCA2 activ,MITF TRPM1 HTS
Cc1cc([N+](=O)[O-])ccc1NC(=O)c1ccco1,0.6,-3.6,-2.8,-2.9,2.4,-2.2
COc1ccc(-n2nc(C(=O)NCC(=O)NCC3COc4ccccc4O3)c3ccccc3c2=O)c(OC)c1 (stereo unspecified),43.8*,-0.4,·,-1.3,3.2,-3.8
c1cc2cc(-c3c(-c4ccc5c(c4)OCO5)noc3-c3ccsc3)ccc2[nH]1,0.0,-1.4,54.9*,32.9*,3.7,41.9
C[C@H](CO)N1C[C@H](C)[C@@H](CN(C)Cc2ccc(-c3ccccc3)cc2)Oc2ncc(-c3cccnc3)cc2C1=O,0.1,12.4,-5.0,·,·,·
CCNC(=O)NC(=O)CSc1ccc2ccccc2c1,43.1*,-9.0,1.9,-0.2,-2.2,5.8
Nc1nc(-c2ccc(C(=O)O)cc2)cs1,0.3,-1.8,-3.6,-3.8,-2.9,3.0
CC(=O)Nc1ccc(C(=O)CSc2nnnn2C)cc1,0.3,-6.2,2.1,2.0,-0.6,18.5
O=C(Cc1ccccc1)N1C[C@H]2[C@@H](c3ccccc31)[C@@H](CO)N2C(=O)c1cccc(F)c1,0.2,-3.7,-0.5,·,·,·
Cc1cccc(OCc2nc3ccccc3c(=O)n2N)c1,·,·,59.3*,24.9,-0.2,67.0
O=C(COc1ccc(C(=S)N2CCOCC2)cc1)Nc1ccccc1C(F)(F)F,43.8*,2.9,·,0.2,2.5,-0.3
CC(C)CCn1cnc2c(sc3nc4c(cc32)CSC(C)(C)C4)c1=O,0.3,1.6,·,-1.5,-4.7,85.3*
N#Cc1c(N)nc2c(c1N)CC(COc1ccccc1)O2 (stereo unspecified),·,·,·,·,5.8,?
CCCNC(=O)N1C[C@@H](O)COC[C@H]2O[C@H](CC(=O)OC)CC[C@@H]21,0.1,-3.5,17.2,·,·,·
N/C(Cc1ccc([N+](=O)[O-])cc1)=N\OC(=O)c1ccccc1Br,·,·,9.7,4.8,0.8,1.9
COc1ccc2c3c(n(C)c2c1)[C@H](CO)N(C(=O)NC(C)C)CC31CCN(CC2CCCCC2)CC1,-0.1,0.3,·,·,·,·
O=C(O)c1ccc(N2C(=O)c3ccccc3C2=O)cc1[N+](=O)[O-],43.4*,-6.5,-2.4,-5.8,-1.8,·
COc1ccc(SCC(=O)c2cc(C)c(OC(=S)N(C)C)c(C)c2)cc1,·,·,4.3,40.8*,2.1,28.6
C[C@@H]1CCCCO[C@H](CN(C)S(=O)(=O)c2ccc(F)cc2)[C@@H](C)CN([C@H](C)CO)C(=O)c2cc(NC(=O)Nc3cccc4ccccc34)ccc2O1,-0.1,-2.2,-3.4,·,·,·
O=C(Nc1ccc(-c2cnco2)cc1)c1ccccc1,-0.1,-3.6,·,21.5,3.8,85.9*
Cc1ccc(Cn2cc(COC(=O)N3CCOCC3)nn2)cc1,·,·,·,·,-1.2,·
C[C@H](CO)N1C[C@H](C)[C@H](CN(C)C(=O)CCCN(C)C)OCCCC[C@H](C)Oc2ccc(NC(=O)Nc3cccc4ccccc34)cc2C1=O,-0.2,12.8,-3.5,·,·,·
Cc1ccc2c(c1)C=CC(C#N)N2C(=O)c1ccccc1 (stereo unspecified),0.0,1.2,·,·,1.2,-13.0
COc1ccc(Nc2nc(-c3sc(C)nc3C)cs2)c(OC)c1,-0.2,4.6,7.4,-1.6,-1.6,·
C[C@@H]1CN([C@H](C)CO)C(=O)Cc2cc(NC(=O)Nc3cccc4ccccc34)ccc2O[C@H]1CN(C)S(=O)(=O)c1ccc(F)cc1,0.1,-0.9,-4.2,·,·,·
CCOc1ccc(S(=O)(=O)N2CCCCC2)c(C)c1C,43.0*,-2.2,·,3.5,-2.1,10.8
O=C(NCc1ccccc1C(F)(F)F)c1cccc2c1C(=O)c1ccc(N3CCC(N4CCCCC4)CC3)cc1S2(=O)=O,0.0,6.2,-5.6,-1.6,19.6*,·
Cc1ccc(-c2nc3ccc(NS(=O)(=O)c4ccccc4)cc3[nH]2)o1,0.6,5.1,77.8*,21.6,3.4,50.1
